Test results from PubChem BioAssay (EPA / NIEHS).
Inconclusive results are not listed. Activity calls are given as the source filed them. How the source made its calls, unless noted: active means hit-call score of the fitted dose curve at least 0.9, where 1 is the maximum; inconclusive means response in the unintended direction; inactive means score below 0.9.

Legend:
[1] = target: Cellular tumor antigen p53 (Homo sapiens) (UniProt P04637); experiment: TOX21_p53_BLA_p2_ratio: Tox21 HCT-116 p53 Agonism Beta-lactamase Assay, Ratio, Phase 2 (AID 2283592)
How it was run: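 HCT-116 cells with p53-responsive beta-lactamase reporter, 4000 cells/well, preincubated 5 h, then compound in DMSO (217-fold dilution) for 16 h at 37C. CCF4-AM substrate 2 h at room temperature; 460/530 nm emission ratio fitted upward versus DMSO.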

[2] = TOX21_p53_BLA_p4_viability: Viability Assessment in the Tox21 HCT-116 p53 Agonism Beta-lactamase Assay, Phase 4 (AID 2283597);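 further: hits lower the luminescence signal meaning cytotoxicity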
How it was run: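 HCT-116 p53-bla cells, 4000/well, dosed after 5 h attachment and incubated 16 h at 37 °C, 5% CO2. Viability from CellTiter-Glo ATP luminescence after 30 min at room temperature, taken after the beta-lactamase read; loss of signal indicates cytotoxicity.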

[3] = target: Cellular tumor antigen p53 (Homo sapiens) (UniProt P04637); experiment: TOX21_p53_BLA_p5_ratio: Tox21 HCT-116 p53 Agonism Beta-lactamase Assay, Ratio, Phase 5 (AID 2283599)
How it was run: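 HCT-116 p53-bla cells (4000/well) plated 5 h, dosed with compound (217-fold DMSO dilution) for 16 h at 37 C; CCF4-AM substrate 2 h at room temperature. Activity is the 460/530 nm emission ratio (405 nm excitation), fitted in gain-of-signal direction versus DMSO.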

[4] = target: Cellular tumor antigen p53 (Homo sapiens) (UniProt P04637); experiment: TOX21_p53_BLA_p4_ratio: Tox21 HCT-116 p53 Agonism Beta-lactamase Assay, Ratio, Phase 4 (AID 2283601)
How it was run: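 HCT-116 p53 beta-lactamase reporter cells (4000/well) preincubated 5 h, then compound (217-fold dilution of DMSO stock) for 16 h at 37C. CCF4-AM substrate added 2 h at room temperature; 460/530 nm emission ratio fitted upward versus DMSO.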

[5] = target: PGR (gene 5241) (UniProt P06401); experiment: TOX21_PR_BLA_Followup_Agonist_ratio: Tox21 HEK293 Progesterone Receptor (PR) Agonism Beta-lactamase Follow-Up Assay, Ratio (AID 2283933)
How it was run: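 PR-UAS-bla HEK293T cells (GAL4-UAS beta-lactamase reporter) in medium with 2% charcoal-stripped FBS received compounds after 6 hr at 37C, then incubated 16 hr. LiveBLAzer FRET substrate added, 2 hr room temperature; cleaved/uncleaved (ch2/ch1) ratio fitted upward versus DMSO.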

[6] = target: PGR (gene 5241) (UniProt P06401); experiment: TOX21_PR_LUC_Followup_Agonist: Tox21 HEK293 Progesterone Receptor (PR) Agonism Luciferase Follow-Up Assay (AID 2283937; active means hit-call score of the fitted dose curve at least 0.9, where 1 is the maximum; inactive means score below 0.9)
How it was run: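 HEK293-PR-A-luc cells, pre-cultured 5 days in medium with 10% charcoal-stripped FBS, were seeded at 3,000 cells/well, rested 5 h at 37C, then exposed to compounds 16 h at 37C; luciferase read by ONE-Glo luminescence after 30 min.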

[7] = TOX21_PR_LUC_Followup_Agonist_viability: Viability Assessment in the Tox21 HEK293 Progesterone Receptor (PR) Agonism Luciferase Follow-Up Assay (AID 2283941);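 further: loss of signal means cytotoxicity so actives lower viability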
How it was run: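 HEK293-PR-A-luc cells, pre-cultured 5 days in 10% charcoal-stripped FBS, were seeded at 3,000 cells/well, rested 5 h at 37C, then given compound in DMSO for 16 h at 37C. Cellular ATP was read by CellTiter-Glo luminescence; signal loss indicates cytotoxicity.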

[8] = TOX21_PR_BLA_Followup_Antagonist_viability: Viability Assessment in the Tox21 HEK293 Progesterone Receptor (PR) Antagonism Beta-lactamase Follow-Up Assay (AID 2283936);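 further: hits lower the luminescence signal meaning cytotoxicity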
How it was run: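 PR-UAS-bla HEK293T cells (3,000/well, 2% charcoal-stripped FBS) given compound plus R5020 agonist, 16 h at 37C. CellTiter-Glo added after bla read, 30 min at room temperature; luminescence loss indicates cytotoxicity.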

[9] = target: Thyroid hormone receptor alpha (Rattus norvegicus) + Thyroid hormone receptor beta (Rattus norvegicus) (UniProt P18113+P63059); experiment: TOX21_TR_LUC_GH3_Agonist_Followup: Tox21 GH3 Thyroid Hormone Receptor Agonism Luciferase Follow-Up Assay (AID 2283939)
How it was run: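 Rat GH3 cells (1,500/well) in serum-free assay medium, treated with 15-point series, 92 uM to 5 nM final, for 24 h at 37C. Luciferase via ONE-Glo luminescence; gain of signal fitted against DMSO, T3 positive control.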

[10] = target: THRA (gene 7067) (UniProt P10827); experiment: TOX21_TRA_COA_Agonist_Followup_ratio: Tox21 Thyroid Hormone Receptor alpha Agonism through Coactivator Recruitment Follow-Up Assay, Ratio (AID 2283948; active means hit-call score of the fitted dose curve at least 0.9, where 1 is the maximum; inactive means score below 0.9)
How it was run: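 Cell-free TR-FRET: GST-tagged TRα LBD (2.5 nM) with 0.10% BSA and compound, then fluorescein-SRC-2 peptide (200 nM) and Tb-anti-GST antibody (2 nM). Readout 520:495 nm ratio (ex 340 nm), normalized to DMSO (0%) and T3 (100%).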

[11] = target: THRB (gene 7068) (UniProt P10828); experiment: TOX21_TRB_BLA_Agonist_Followup_ratio: Tox21 Thyroid Hormone Receptor beta Agonism Beta-lactamase (BLA) Follow-Up Assay, Ratio (AID 2283954)
How it was run: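 Human TRβ LBD–GAL4 DBD fusion in GeneBLAzer UAS-bla HEK293T cells; 11 concentrations in triplicate, 18 h at 37°C/5% CO2, T3 as agonist control. CCF4-AM substrate 2 h at room temperature; 460:530 nm ratio fitted for gain of signal versus DMSO.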

[12] = target: THRB (gene 7068) (UniProt P10828); experiment: TOX21_TRB_COA_Agonist_Followup_ratio: Tox21 Thyroid Hormone Receptor beta Agonism through Coactivator Recruitment Follow-Up Assay, Ratio (AID 2283963; active means hit-call score of the fitted dose curve at least 0.9, where 1 is the maximum; inactive means score below 0.9)
How it was run: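 Cell-free TR-FRET coactivator recruitment: GST-tagged TRβ LBD (5.0 nM) with 0.10% BSA incubated with compound, then fluorescein-SRC-2 peptide (200 nM) and Tb-anti-GST antibody (2 nM) added. 520:495 nm ratio normalized to DMSO (0%) and T3 (100%).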

[13] = target: Retinoic acid receptor RXR-alpha (Homo sapiens) (UniProt P19793); experiment: TOX21_TR_RXR_BLA_Agonist_Followup_ratio: Tox21 Thyroid Hormone Receptor beta Retinoid X Receptor alpha (RXRa) Agonism Beta-lactamase (BLA) Follow-Up Assay, Ratio (AID 2283968)
How it was run: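 RXRa-UAS-bla HEK293T cells (GAL4 beta-lactamase reporter) were treated with compounds at 11 concentrations in triplicate for 16 h at 37C/5% CO2, then loaded with CCF4-AM substrate for 2 h at room temperature; activity is the 460:530 nm ratio versus DMSO baseline.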

[14] = TOX21_TR_RXR_BLA_Agonist_Followup_viability: Viability Assessment in the Tox21 Thyroid Hormone Receptor beta Retinoid X Receptor alpha (RXRa) Agonism Beta-lactamase (BLA) Follow-Up Assay (AID 2283970)
How it was run: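 RXRa-UAS-bla HEK293T cells seeded at 2,500/well in phenol red-free DMEM with 2% charcoal-stripped FBS, exposed to compound 16h at 37C/5% CO2 in qHTS. Viability read by CellTiter-Glo ATP luminescence; bidirectional fitting against DMSO baseline, signal loss indicating cytotoxicity.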

[15] = CCTE_Harrill_HTTr_Viability_MCF7: CCTE's 6-hour Cell Viability Assessment for the High-Throughput Transcriptomics (HTTr) Platform, in MCF-7 cells cultured in DMEM + 10% fetal bovine serum, Harrill Lab (AID 2284010; active means hit-call score of the fitted dose curve at least 0.9, where 1 is the maximum; inactive means score below 0.9)
How it was run: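 Membrane integrity was scored by high-content imaging of propidium iodide dye exclusion after a 6 h exposure across an eight-point dilution series. Data were fitted bidirectionally relative to DMSO as negative control and baseline.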

[16] = CCTE_Harrill_HTTr_Apoptosis_MCF7: CCTE's 6-hour Apoptosis Assessment for the High-Throughput Transcriptomics (HTTr) Platform, in MCF-7 cells cultured in DMEM + 10% fetal bovine serum, Harrill Lab (AID 2284011; active means hit-call score of the fitted dose curve at least 0.9, where 1 is the maximum; inactive means score below 0.9)
How it was run: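 MCF-7 cells in DMEM + 10% FBS exposed 6 h to chemicals over an eight-point dilution series. Caspase-3/7 activation imaged by high-content CellEvent Green staining; fitted bidirectionally versus DMSO.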

[17] = CCTE_Harrill_HTTr_CellCount_MCF7: CCTE's Cell Proliferation Assessment for the High-Throughput Transcriptomics (HTTr) Platform, Harrill Lab (AID 2284012);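 further: intended direction is loss of nuclei count meaning fewer cells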
How it was run: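 MCF-7 cells were exposed for 6 h to an eight-point dilution series; Hoechst-labeled nuclei were counted by high content imaging. Curves were fitted bidirectionally against DMSO as negative control and baseline, with signal loss indicating reduced cell count.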

[18] = TOX21_p53_BLA_p5_viability: Viability Assessment in the Tox21 HCT-116 p53 Agonism Beta-lactamase Assay, Phase 5 (AID 2283600)
How it was run: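 HCT-116 p53 beta-lactamase reporter cells, 4000/well, were exposed to compound (pin transfer, 217-fold dilution) for 16 hours at 37C. Cellular ATP was read by CellTiter-Glo luminescence after 30 min at room temperature.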

[19] = target: Cellular tumor antigen p53 (Homo sapiens) (UniProt P04637); experiment: TOX21_p53_BLA_p3_ratio: Tox21 HCT-116 p53 Agonism Beta-lactamase Assay, Ratio, Phase 3 (AID 2283596)
How it was run: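 HCT116 p53-bla cells (4000/well) given compound in DMSO (217-fold dilution) after 5 h, incubated 16 h at 37C. CCF4-AM substrate 2 h at room temperature; 460/530 nm emission ratio, gain fitted against DMSO.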

[20] = TOX21_p53_BLA_p3_viability: Viability Assessment in the Tox21 HCT-116 p53 Agonism Beta-lactamase Assay, Phase 3 (AID 2283593);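 further: cells exposed to compound for 16 h before reading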
How it was run: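 HCT116 cells, 4000/well, dosed 5 h after plating by pin transfer (217-fold dilution from DMSO stock) and incubated 16 h at 37C, 5% CO2. Viability read as ATP luminescence with CellTiter-Glo after 30 min at room temperature.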

Measured: AC50

Sequence of Cellular tumor antigen p53 (Homo sapiens) (P04637 whole entry, looked up): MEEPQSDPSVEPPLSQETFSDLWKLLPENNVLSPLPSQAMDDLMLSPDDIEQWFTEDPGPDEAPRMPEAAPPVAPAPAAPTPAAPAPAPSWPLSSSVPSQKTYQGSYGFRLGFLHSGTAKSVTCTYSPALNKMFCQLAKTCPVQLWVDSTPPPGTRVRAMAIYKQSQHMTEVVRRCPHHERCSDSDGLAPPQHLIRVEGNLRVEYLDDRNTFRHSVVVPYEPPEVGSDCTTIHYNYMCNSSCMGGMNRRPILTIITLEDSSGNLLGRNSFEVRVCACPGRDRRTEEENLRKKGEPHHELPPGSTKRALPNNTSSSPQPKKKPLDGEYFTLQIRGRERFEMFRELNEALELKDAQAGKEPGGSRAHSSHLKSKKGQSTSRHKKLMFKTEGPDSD
Sequence of PGR (gene 5241) (P06401 whole entry, looked up, the tested form may be a part): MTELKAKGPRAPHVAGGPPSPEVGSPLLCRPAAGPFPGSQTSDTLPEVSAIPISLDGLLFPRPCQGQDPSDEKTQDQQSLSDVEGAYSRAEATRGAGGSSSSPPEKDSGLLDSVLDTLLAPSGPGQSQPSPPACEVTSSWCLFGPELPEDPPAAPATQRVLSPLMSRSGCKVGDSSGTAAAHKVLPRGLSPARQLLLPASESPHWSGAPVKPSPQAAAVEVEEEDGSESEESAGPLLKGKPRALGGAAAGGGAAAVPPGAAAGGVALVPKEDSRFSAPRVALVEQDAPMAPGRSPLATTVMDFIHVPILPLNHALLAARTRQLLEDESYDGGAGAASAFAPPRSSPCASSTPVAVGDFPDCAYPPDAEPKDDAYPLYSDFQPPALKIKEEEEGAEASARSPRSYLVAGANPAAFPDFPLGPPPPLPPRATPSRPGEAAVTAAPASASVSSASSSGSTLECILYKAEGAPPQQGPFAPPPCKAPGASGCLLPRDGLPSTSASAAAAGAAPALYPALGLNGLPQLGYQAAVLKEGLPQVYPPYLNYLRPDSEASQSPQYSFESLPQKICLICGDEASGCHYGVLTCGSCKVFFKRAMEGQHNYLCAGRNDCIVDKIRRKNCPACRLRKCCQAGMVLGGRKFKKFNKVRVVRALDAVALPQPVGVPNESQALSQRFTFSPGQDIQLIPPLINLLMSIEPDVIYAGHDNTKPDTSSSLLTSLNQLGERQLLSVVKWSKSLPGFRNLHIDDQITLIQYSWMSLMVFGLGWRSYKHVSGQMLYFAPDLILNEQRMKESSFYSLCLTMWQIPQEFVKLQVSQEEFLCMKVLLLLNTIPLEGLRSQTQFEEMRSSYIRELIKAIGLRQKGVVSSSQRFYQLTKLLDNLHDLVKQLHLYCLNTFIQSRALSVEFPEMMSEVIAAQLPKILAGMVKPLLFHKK
Sequence of Retinoic acid receptor RXR-alpha (Homo sapiens) (P19793 whole entry, looked up, the tested form may be a part): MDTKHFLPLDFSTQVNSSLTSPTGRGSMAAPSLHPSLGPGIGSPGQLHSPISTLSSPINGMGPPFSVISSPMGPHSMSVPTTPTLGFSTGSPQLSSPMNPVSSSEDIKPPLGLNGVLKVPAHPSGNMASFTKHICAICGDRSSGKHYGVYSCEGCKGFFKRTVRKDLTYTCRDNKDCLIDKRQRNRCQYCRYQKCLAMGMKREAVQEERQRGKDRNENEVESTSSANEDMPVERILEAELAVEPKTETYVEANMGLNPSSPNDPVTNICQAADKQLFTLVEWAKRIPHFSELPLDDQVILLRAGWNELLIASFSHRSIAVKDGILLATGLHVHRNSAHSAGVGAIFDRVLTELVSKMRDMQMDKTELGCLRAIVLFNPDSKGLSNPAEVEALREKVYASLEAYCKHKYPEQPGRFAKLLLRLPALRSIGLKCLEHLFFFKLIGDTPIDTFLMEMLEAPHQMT
Sequence of THRB (gene 7068) (P10828 whole entry, looked up, the tested form may be a part): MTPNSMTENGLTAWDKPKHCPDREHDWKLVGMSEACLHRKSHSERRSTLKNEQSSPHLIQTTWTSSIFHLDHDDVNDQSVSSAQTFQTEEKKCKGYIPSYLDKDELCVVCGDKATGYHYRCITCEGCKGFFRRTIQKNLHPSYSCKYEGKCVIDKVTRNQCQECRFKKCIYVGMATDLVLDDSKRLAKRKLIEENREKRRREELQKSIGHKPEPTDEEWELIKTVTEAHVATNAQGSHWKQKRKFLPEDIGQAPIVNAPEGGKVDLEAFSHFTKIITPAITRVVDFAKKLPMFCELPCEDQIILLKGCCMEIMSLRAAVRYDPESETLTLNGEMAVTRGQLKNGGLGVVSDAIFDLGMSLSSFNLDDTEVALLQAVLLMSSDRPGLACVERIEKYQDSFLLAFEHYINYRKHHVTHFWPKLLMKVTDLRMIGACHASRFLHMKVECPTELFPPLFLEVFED
Sequence of THRA (gene 7067) (P10827 whole entry, looked up, the tested form may be a part): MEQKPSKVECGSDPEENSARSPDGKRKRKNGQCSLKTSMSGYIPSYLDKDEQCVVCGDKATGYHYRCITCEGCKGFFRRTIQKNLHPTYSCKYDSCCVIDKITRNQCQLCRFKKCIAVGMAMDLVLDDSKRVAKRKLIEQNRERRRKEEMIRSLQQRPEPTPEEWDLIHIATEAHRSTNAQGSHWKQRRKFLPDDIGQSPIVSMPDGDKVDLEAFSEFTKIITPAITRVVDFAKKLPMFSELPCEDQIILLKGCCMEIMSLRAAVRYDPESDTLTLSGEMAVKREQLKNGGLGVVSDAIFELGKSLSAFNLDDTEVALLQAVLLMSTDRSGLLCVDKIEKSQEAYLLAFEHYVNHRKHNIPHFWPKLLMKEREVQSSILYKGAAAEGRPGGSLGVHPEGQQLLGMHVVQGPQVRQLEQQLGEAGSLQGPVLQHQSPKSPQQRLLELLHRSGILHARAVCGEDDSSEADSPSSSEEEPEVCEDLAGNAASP
Sequence of Thyroid hormone receptor alpha (Rattus norvegicus) + Thyroid hormone receptor beta (Rattus norvegicus) (P63059 whole entry, looked up): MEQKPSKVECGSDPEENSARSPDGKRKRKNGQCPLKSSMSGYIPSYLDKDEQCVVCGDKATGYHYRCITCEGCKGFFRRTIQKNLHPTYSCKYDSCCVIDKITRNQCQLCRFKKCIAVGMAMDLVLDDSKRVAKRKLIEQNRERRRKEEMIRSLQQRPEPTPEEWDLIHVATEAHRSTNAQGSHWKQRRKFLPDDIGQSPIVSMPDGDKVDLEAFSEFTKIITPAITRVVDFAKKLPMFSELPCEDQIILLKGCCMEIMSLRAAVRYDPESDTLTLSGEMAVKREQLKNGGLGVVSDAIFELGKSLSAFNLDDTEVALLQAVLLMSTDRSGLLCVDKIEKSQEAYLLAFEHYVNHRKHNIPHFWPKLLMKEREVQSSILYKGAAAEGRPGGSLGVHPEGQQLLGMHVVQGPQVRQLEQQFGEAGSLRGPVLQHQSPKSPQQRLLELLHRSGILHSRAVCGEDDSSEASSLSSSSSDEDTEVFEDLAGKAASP
Sequence of Thyroid hormone receptor alpha (Rattus norvegicus) + Thyroid hormone receptor beta (Rattus norvegicus) (P18113 whole entry, looked up): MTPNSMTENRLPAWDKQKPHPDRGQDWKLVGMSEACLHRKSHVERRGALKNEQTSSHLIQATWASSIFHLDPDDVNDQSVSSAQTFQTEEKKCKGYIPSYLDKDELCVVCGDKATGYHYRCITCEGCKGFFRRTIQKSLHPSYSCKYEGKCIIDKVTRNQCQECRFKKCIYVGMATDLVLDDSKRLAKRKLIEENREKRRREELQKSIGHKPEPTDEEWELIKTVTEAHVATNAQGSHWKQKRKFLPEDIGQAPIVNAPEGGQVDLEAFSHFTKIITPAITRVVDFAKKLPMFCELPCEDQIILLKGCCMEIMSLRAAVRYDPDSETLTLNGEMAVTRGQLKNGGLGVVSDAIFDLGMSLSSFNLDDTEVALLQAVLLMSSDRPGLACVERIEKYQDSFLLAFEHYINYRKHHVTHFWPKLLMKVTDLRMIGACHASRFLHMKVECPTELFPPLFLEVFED

NC(=O)C(Cl)Cl
inactive: [1] | [2] | [3] | [4]

C=C1C[C@@H]2[C@H](CC[C@]3(C)C(=O)CC[C@@H]23)[C@@]2(C)C=CC(=O)C=C12
inactive: [5] | [6] | [7]

CCC1COC(Cn2cncn2)(c2ccc(Cl)cc2Cl)O1 (centres undefined)
inactive: [8]

C[C@]12CC[C@H]3[C@@H](CCC4=CC(=O)CC[C@@H]43)[C@@H]1CC[C@@H]2OC(=O)CCc1ccccc1
inactive: [8] | [7]

COc1ccc(OC)c([C@@H](O)[C@H](C)N)c1
active: [9] 14.9 µM
inactive: [10] | [11] | [12] | [13] | [14]

[Cl-].[Cl-].[Cl-].[Fe+3]
inactive: [15] | [16] | [17]

C[C@@H]1[C@H]2Cc3ccc(O)cc3[C@]1(C)CCN2C
inactive: [2] | [18]

CCN(CC)C(=O)N[C@@H]1C=C2c3cccc4[nH]cc(c34)C[C@@H]2N(C)C1
inactive: [19] | [3] | [18]

CC(C)NC(C)Cc1ccc(I)cc1 (centres undefined)
inactive: [2] | [3] | [18] | [4]

Cc1ccccc1-n1c(CF)nc2ccc(N)cc2c1=O
inactive: [20] | [3] | [18]

C[C@H](N)[C@H](O)c1ccc(O)c(O)c1
inactive: [19] | [3] | [4]

NCCc1ccc(O)cc1
inactive: [19] | [3]

C1CCNCC1
inactive: [19] | [3]

CCC(C)Br (centres undefined)
inactive: [19] | [2] | [3] | [18] | [4]

N[C@@H](Cc1ccc(Oc2cc(I)c(O)c(I)c2)c(I)c1)C(=O)O
inactive: [19] | [2] | [3] | [4] | [13] | [14]
